Inconclusive results are not listed. A structure can be active in one record and inactive in another. The source made the active and inactive calls. Rule for the calls: active = hit-call score of the fitted dose curve at least 0.9, where 1 is the maximum; inconclusive = response in the unintended direction; inactive = score below 0.9.
The molecules below were run against rat Peripheral-type Benzodiazepine Receptor (PBR), Tspo (gene 24230) (UniProt P16257) (assay: NVS_MP_rPBR: NovaScreen (NVS) Membrane Protein Assay for rat Peripheral-type Benzodiazepine Receptor (PBR) (AID 2283335)).
Sequence of rat Peripheral-type Benzodiazepine Receptor (PBR), Tspo (gene 24230) (P16257 whole entry, looked up): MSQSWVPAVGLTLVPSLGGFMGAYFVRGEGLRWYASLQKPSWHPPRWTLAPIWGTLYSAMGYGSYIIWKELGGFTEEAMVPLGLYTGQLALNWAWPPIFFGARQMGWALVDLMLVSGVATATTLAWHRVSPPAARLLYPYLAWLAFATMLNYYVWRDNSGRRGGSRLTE
In short: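 Competitive displacement of specific radioligand from rat kidney membrane PBR, read by filtration and scintillation after 1 h. Compounds first tested at 25 uM in duplicate, then in concentration series; signal loss relative to DMSO.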
Cc1ccccc1CO[C@@H]1C[C@@]2(C(C)C)CC[C@]1(C)O2 was tested, and the outcome was “inactive”.
For Cc1ccc(O)c(C)c1, the outcome was “inactive”.
In the case of Oc1ccc(C(c2ccc(O)cc2)(C(F)(F)F)C(F)(F)F)cc1, the AC50 was 6.31 µM (active) and the outcome was “inactive”.
For Cc1cc2c3c(c1)C(c1ccccc1)=N[C@@H](NC(=O)c1ccncc1)C(=O)N3CC2, the AC50 was 9.63 µM (active).
CCSC(=O)N(CC)C1CCCCC1 was tested, and the outcome was “inactive”.
In the case of CCC(C)(c1ccc(O)cc1)c1ccc(O)cc1, the AC50 was 6.5 µM (active) and the outcome was “inactive”.
CC(C)(c1ccccc1)c1ccc(O)cc1 was tested, and the outcome was “inactive”.
With CCC(C)(CC)c1cc(NC(=O)c2c(OC)cccc2OC)on1 the outcome was “inactive”.
For Cc1cc(-c2ccc(N)c(C)c2)ccc1N, the AC50 was 13.7 µM (active).
With CC(C)(O)C(=O)Nc1ccc([N+](=O)[O-])c(C(F)(F)F)c1 the outcome was “inactive”.
CCOC(=O)C(O)(c1ccc(Cl)cc1)c1ccc(Cl)cc1 was tested, and the AC50 was 10 µM (active).
For OCC(O)CO, the outcome was “inactive”.
CO/C=C(/C(=O)OC)c1ccccc1COc1cccc(C(F)(F)F)n1 was tested, and the AC50 was 0.189 µM (active).

What follows are molecules tested against Small conductance calcium-activated potassium channel protein 1 (Rattus norvegicus) (UniProt P70606) (assay: NVS_IC_rKCaCh: NovaScreen (NVS) Ion Channel Assay for rat Potassium Channel, Ca2+ Act., VI (KCaCh) (AID 2283336)).
Sequence of Small conductance calcium-activated potassium channel protein 1 (Rattus norvegicus) (P70606 whole entry, looked up): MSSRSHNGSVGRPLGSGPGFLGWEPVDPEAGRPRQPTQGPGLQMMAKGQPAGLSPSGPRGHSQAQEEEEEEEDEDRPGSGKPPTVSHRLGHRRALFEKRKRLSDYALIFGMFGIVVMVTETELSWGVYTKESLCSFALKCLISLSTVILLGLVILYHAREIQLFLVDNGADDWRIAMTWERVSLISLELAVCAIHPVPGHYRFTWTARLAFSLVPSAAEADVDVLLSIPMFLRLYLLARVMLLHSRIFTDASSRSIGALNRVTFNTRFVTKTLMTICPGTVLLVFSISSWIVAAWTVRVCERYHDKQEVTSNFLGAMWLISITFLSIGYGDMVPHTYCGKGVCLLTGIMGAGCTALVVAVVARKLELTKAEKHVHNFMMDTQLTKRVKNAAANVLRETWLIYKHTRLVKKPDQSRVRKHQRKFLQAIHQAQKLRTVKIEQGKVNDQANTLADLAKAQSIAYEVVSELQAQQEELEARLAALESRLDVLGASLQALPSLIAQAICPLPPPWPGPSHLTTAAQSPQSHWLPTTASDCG
In short: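 Filter-based scintillation counting of radioligand bound to rat forebrain membrane preparations, measured 1 h after compound addition. Primary screen used 25 uM in duplicate, with concentration-response follow-up; signal decrease relative to DMSO marks activity.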
With c1ccc(-c2ccccc2)cc1 the outcome was “inactive”.
COc1ccc(O)c(C(C)(C)C)c1 was tested, and the outcome was “inactive”.
For CC(C)(c1ccccc1)c1ccc(O)cc1, the outcome was “inactive”.
With O=C(NC(=O)c1cc(F)c(F)cc1Cl)Nc1cc(F)ccc1N1CCC(C(=O)O)CC1 the outcome was “inactive”.

What follows are molecules tested against bovine Gamma-Aminobutyric Acid Type A Receptor Agonist (GABAR Agonist), GABRA1 (gene 780973) (UniProt P08219) (assay: NVS_LGIC_bGABAR_Agonist: NovaScreen (NVS) Ligand-Gated Ion Channel Assay for bovine Gamma-Aminobutyric Acid Type A Receptor Agonist (GABAR Agonist) (AID 2283338)).
Sequence of bovine Gamma-Aminobutyric Acid Type A Receptor Agonist (GABAR Agonist), GABRA1 (gene 780973) (P08219 whole entry, looked up): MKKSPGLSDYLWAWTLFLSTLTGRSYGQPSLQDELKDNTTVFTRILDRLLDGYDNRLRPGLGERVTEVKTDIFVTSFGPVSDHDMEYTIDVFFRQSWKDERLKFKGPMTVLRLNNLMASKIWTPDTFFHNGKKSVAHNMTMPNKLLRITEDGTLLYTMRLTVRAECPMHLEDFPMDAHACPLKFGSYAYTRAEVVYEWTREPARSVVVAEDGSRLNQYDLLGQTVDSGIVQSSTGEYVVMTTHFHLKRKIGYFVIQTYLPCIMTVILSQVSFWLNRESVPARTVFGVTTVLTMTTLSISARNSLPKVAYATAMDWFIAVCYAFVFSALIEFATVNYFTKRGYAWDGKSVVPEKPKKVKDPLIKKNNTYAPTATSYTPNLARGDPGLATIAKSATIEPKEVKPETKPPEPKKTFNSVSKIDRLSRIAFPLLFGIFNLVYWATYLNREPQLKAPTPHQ
In short: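 Radioligand binding to bovine cerebellar membranes in agonist format, read by filter-based scintillation counting after 1 h. Primary screen in duplicate at 25 uM, with actives followed in concentration series. Gain of signal versus DMSO.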
For CCC(C)c1cc([N+](=O)[O-])cc([N+](=O)[O-])c1O (stereo not drawn), the outcome was “inactive”.
In the case of c1cc2ccc3cccc4ccc(c1)c2c34, the outcome was “inactive”.
For O=C(O)C(F)(F)C(F)(F)C(F)(F)C(F)(F)C(F)(F)C(F)(F)C(F)(F)C(F)(F)C(F)(F)F, the outcome was “inactive”.
In the case of CC#Cc1cc(C)nc(Nc2ccccc2)n1, the outcome was “inactive”.
CCCCCCCCCC[N+](C)(C)CCCCCCCCCC was tested, and the outcome was “inactive”.
With NS(=O)(=O)C(F)(F)C(F)(F)C(F)(F)C(F)(F)C(F)(F)C(F)(F)C(F)(F)C(F)(F)F the outcome was “inactive”.

What follows are molecules tested on guinea pig Histamine Receptor (H2), gene 100729734 (assay: NVS_GPCR_gH2: NovaScreen (NVS) G Protein-Coupled Receptor Assay for guinea pig Histamine Receptor (H2) (AID 2283342)).
In short: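 Guinea pig striatal membrane preparation with specific radioligand; bound counts measured by filtration and scintillation 1 h post-dosing, DMSO as baseline. Chemicals passing a 25 uM duplicate screen were titrated to a 50 uM maximum.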
With CCC(C)(c1ccc(O)cc1)c1ccc(O)cc1 the outcome was “inactive”.
For CCCCCCCCCC[N+](C)(C)CCCCCCCCCC, the AC50 was 9.87 µM (active).
With C[C@]12CCC(=O)C=C1CC[C@@H]1[C@@H]2CC[C@@]2(C)[C@H]1CC[C@]2(C)O the outcome was “inactive”.

From PubChem BioAssay (EPA / NIEHS)
